Results published in PubChem BioAssay AID651956 (Broad Institute, 2012).
Results with a measured potency or affinity are listed apart. Inconclusive results are not listed. Activity calls are given as the source filed them.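 How the source made its calls: active means in every test run, a fitted half-maximal concentration for signal decrease at or below twice the highest tested concentration; inconclusive means runs disagree, flat 30 to 70% decrease, or poor fit; inactive means the rest.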

experiment: miR-122 activators in hepatoma reporter cells, dose response, cell-based, Huh7 psiCHECK-miR122, Renilla luciferase, cherry-picked (AID 651956); conditions: 48 h; series mostly up to 35 µM;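 further: Renilla luciferase from a miR-122 sensor reporter so lower signal means miR-122 activation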

outcome, inactive:
CCC(=O)N1[C@H](CO)[C@H](c2ccccc2)[C@@H]1CN(C(C)C)S(C)(=O)=O
C[C@H](O)C#Cc1ccc2c(c1)O[C@@H](CN(C)Cc1ccc(-c3ccccc3)cc1)[C@H](C)CN([C@H](C)CO)S2(=O)=O
COc1ccccc1C(=O)N1C[C@@H]2[C@H](c3ccccc31)[C@H](CO)N2CC1CCCC1
COCC(=O)Nc1ccc2c(c1)C(=O)N(C)[C@@H]1CC[C@H](CC(=O)N3CCc4ccccc4C3)O[C@H]1CO2
COCC(=O)Nc1ccc2c(c1)C(=O)N(C)[C@@H]1CC[C@@H](CC(=O)NC3CCCC3)O[C@@H]1CO2
COc1ccc(CN2CCN(Cc3cccn3-c3ncccn3)CC2CCO)c(C)c1C (centres undefined)
CCNC(=O)C[C@H]1CC[C@H]2[C@@H](COc3ccc(NS(C)(=O)=O)cc3C(=O)N2C)O1
CC(C)NC(=O)Nc1ccc2c(c1)C(=O)N(C)[C@@H]1CC[C@@H](CC(=O)NCC(F)(F)F)O[C@@H]1CO2
Cc1cccc(NC(=O)Nc2ccc3c(c2)C(=O)N(C)[C@H]2CC[C@H](CC(=O)O)O[C@H]2CO3)c1
CC(=O)Nc1ccc2c(c1)C(=O)N(C)[C@H]1CC[C@H](CC(=O)NC3CCCCC3)O[C@@H]1CO2
COCC(=O)Nc1ccc2c(c1)C(=O)N(C)[C@@H]1CC[C@H](CC(=O)NCCCN(C)C)O[C@H]1CO2
Clc1ccc(CSc2nnc(-c3ccncc3)o2)c(Cl)c1
C/C(=N\Nc1cc(N2CCCCC2)nc(C)n1)c1ccc(Br)cc1
COc1ccc2c(c1)C(C)=CC(C)(C)N2C(=O)CNCc1ccc2c(c1)OCO2
CCOC(=O)C1CN(S(=O)(=O)c2ccccc2)CCN1S(=O)(=O)c1ccccc1 (centres undefined)
COc1ccc(N2CCc3c(C)nc4c(OC)cc(OC)cc4c32)c(OC)c1
CC(=O)N1[C@H](CO)[C@H](c2ccccc2)[C@@H]1CN(C(=O)c1ccc(F)cc1)C(C)C
CO[C@H]1CN(C)C(=O)c2ccc(NS(C)(=O)=O)cc2OC[C@H](C)N(C(=O)CN(C)C)C[C@H]1C
CCCCN1C=C(C(=O)OC)C(c2ccccc2C(F)(F)F)C(C(=O)OC)=C1
CN1C(=O)c2cc(NS(=O)(=O)c3cccc(F)c3)ccc2OC[C@@H]2O[C@@H](CC(=O)NCCN3CCCCC3)CC[C@H]21
CN1C(=O)c2cc(NC(=O)Cc3ccccc3)ccc2OC[C@H]2O[C@@H](CC(=O)NC3CCC3)CC[C@H]21
C/C=C/c1ccc([C@@H]2[C@H](CO)N[C@H]2CN(CC)C(=O)CN2CCOCC2)cc1
C/C=C/c1ccc([C@H]2[C@@H](CO)N[C@@H]2CN(CC)C(=O)CN2CCOCC2)cc1
COCC(=O)Nc1ccc2c(c1)C(=O)N(C)[C@@H]1CC[C@H](CC(=O)NC3CCCC3)O[C@H]1CO2
COc1ccc(-c2ccc(C#N)c(OC(=O)c3c(Cl)cccc3Cl)n2)cc1
COc1nnc(-c2ccc(N3CCOCC3)c(NC(=O)c3ccccc3)c2)c2ccccc12
CCOC(=O)c1nc(C)n(-c2ccc(Cl)cc2Cl)n1
C[C@H](CO)N1C[C@H](C)[C@@H](CN(C)CC2CCCCC2)OCCCC[C@H](C)Oc2ccc(NC(=O)Nc3cccc4ccccc34)cc2C1=O
C[C@H](CO)N1C[C@H](C)[C@H](CN(C)Cc2ccccc2)Oc2cc(/C=C/c3ccccc3)ccc2S1(=O)=O
CCNC(=O)C[C@H]1CC[C@H]2[C@H](COc3ccc(NC(=O)Nc4cccc(OC)c4)cc3C(=O)N2C)O1
O=C(CSc1nc2ccccc2s1)N1CCOCC1
N=c1c2c(-c3ccccc3)c(-c3ccccc3)n(Cc3ccccc3)c2ncn1CCCO
C[C@@H]1CN([C@@H](C)CO)S(=O)(=O)c2ccc(C3=CCCC3)cc2O[C@@H]1CN(C)C(=O)c1ccc(F)cc1
COCC(=O)N(C)C[C@@H]1[C@@H](c2ccccc2)[C@H](CO)N1C(=O)Cc1ccncc1
C[C@@H]1CN([C@H](C)CO)C(=O)c2cccc(NC(=O)c3ccc(-c4nccs4)cc3)c2O[C@H]1CN(C)S(=O)(=O)c1ccc(F)cc1
CNC(=O)C[C@H]1CC[C@H]2[C@@H](COc3ccc(NC(=O)C4CC4)cc3C(=O)N2C)O1
O=C(Nc1ccccc1F)N1[C@H](CO)[C@@H]2c3ccccc3NC[C@@H]21
COc1ccc2[nH]c(=O)c(COC(=O)c3ccco3)cc2c1
C/C=C/c1ccc([C@H]2[C@@H](CO)N(C(=O)C3CC3)[C@H]2CNC(=O)NC(C)C)cc1
